# Where two headings read alike, the source gives them in different places.
# Columns and labels:
# PIP5K1A = settings: concentration: 1 μM, replicates: in singlicate; n = 1
# PIP5K1C = settings: concentration: 1 μM, replicates: in singlicate; n = 1
# PIP5K2B = settings: concentration: 1 μM, replicates: in singlicate; n = 1
# PIP5K2C = tested on: T1, PIP5K2C; settings: concentration: 1 μM, replicates: in singlicate; n = 1
# T1 construct: gene PIP4K2C
# PKAC-alpha = tested on: T2, PKAC-alpha; settings: n = 1
# T2 construct: gene PRKACA
# PKAC-beta = tested on: T3, PKAC-beta; settings: n = 1
# T3 construct: gene PRKACB
# PKMYT1 = settings: concentration: 1 μM, replicates: in singlicate; n = 1
# PKN1 = settings: n = 1
# PKN2 = settings: concentration: 1 μM, replicates: in singlicate; n = 1
# PLK1 = settings: concentration: 1 μM, replicates: in singlicate; n = 1
# PLK2 = settings: concentration: 1 μM, replicates: in singlicate; n = 1
# PLK3 = settings: concentration: 1 μM, replicates: in singlicate; n = 1
# PLK4 = settings: concentration: 1 μM, replicates: in singlicate; n = 1
# PRKCD = settings: n = 1
# PRKCE = settings: concentration: 1 μM, replicates: in singlicate; n = 1
# PRKCH = settings: concentration: 1 μM, replicates: in singlicate; n = 1
# PRKCI = settings: n = 1
# PRKCQ = settings: concentration: 1 μM, replicates: in singlicate; n = 1
# PRKD1 = settings: concentration: 1 μM, replicates: in singlicate; n = 1
# PRKD2 = settings: concentration: 1 μM, replicates: in singlicate; n = 1
# [1] = concentration: 1 μM, replicates: in singlicate
# 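Further: KINOMEscan kinase panel screen.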
compound,measurement,setting,value
COC(=O)Nc1nc2cc(Oc3ccc(NC(=O)Nc4cc(C(F)(F)F)ccc4F)cn3)ccc2[nH]1.Cl.Cl [GW681170],%Inh,PIP5K1A,9%
same,%Inh,PIP5K1C,61%
same,%Inh,PIP5K2B,12%
same,%Inh,PIP5K2C,19%
same,%Inh,PKAC-alpha; [1],0%
same,%Inh,PKAC-beta; [1],0%
same,%Inh,PKMYT1,5%
same,%Inh,PKN1; [1],15%
same,%Inh,PKN2,15%
same,%Inh,PLK1,0%
same,%Inh,PLK2,0%
same,%Inh,PLK3,0%
same,%Inh,PLK4,55%
same,%Inh,PRKCD; [1],0%
same,%Inh,PRKCE,12%
same,%Inh,PRKCH,14%
same,%Inh,PRKCI; [1],26%
same,%Inh,PRKCQ,0%
same,%Inh,PRKD1,0%
same,%Inh,PRKD2,9%
COC(=O)Nc1nc2ccc(Oc3ccc(NC(=O)Nc4cc(C(F)(F)F)ccc4F)cc3)cc2n1C.Cl [GW692089],%Inh,PIP5K1A,74%
same,%Inh,PIP5K1C,61%
same,%Inh,PIP5K2B,22%
same,%Inh,PIP5K2C,41%
same,%Inh,PKAC-alpha; [1],0%
same,%Inh,PKAC-beta; [1],0%
same,%Inh,PKMYT1,0%
same,%Inh,PKN1; [1],0%
same,%Inh,PKN2,11%
same,%Inh,PLK1,0%
same,%Inh,PLK2,0%
same,%Inh,PLK3,30%
same,%Inh,PLK4,0%
same,%Inh,PRKCD; [1],0%
same,%Inh,PRKCE,20%
same,%Inh,PRKCH,0%
same,%Inh,PRKCI; [1],4%
same,%Inh,PRKCQ,0%
same,%Inh,PRKD1,0%
same,%Inh,PRKD2,10%
Clc1ccc(-c2nn3ncccc3c2-c2ccnc(Nc3ccc4c(c3)OCCO4)n2)cc1 [GW829116],%Inh,PIP5K1A,17%
same,%Inh,PIP5K1C,0%
same,%Inh,PIP5K2B,0%
same,%Inh,PIP5K2C,43%
same,%Inh,PKAC-alpha; [1],24%
same,%Inh,PKAC-beta; [1],0%
same,%Inh,PKMYT1,2%
same,%Inh,PKN1; [1],0%
same,%Inh,PKN2,0%
same,%Inh,PLK1,0%
same,%Inh,PLK2,0%
same,%Inh,PLK3,7%
same,%Inh,PLK4,2%
same,%Inh,PRKCD; [1],0%
same,%Inh,PRKCE,1%
same,%Inh,PRKCH,0%
same,%Inh,PRKCI; [1],0%
same,%Inh,PRKCQ,22%
same,%Inh,PRKD1,0%
same,%Inh,PRKD2,1%
COc1ccc(-c2coc3ccc(-c4nnc(SCc5ccc(OC)c(C(F)(F)F)c5)o4)cc23)cc1,%Inh,PIP5K1A,0%
same,%Inh,PIP5K1C,0%
same,%Inh,PIP5K2B,4%
same,%Inh,PIP5K2C,0%
same,%Inh,PKAC-alpha; [1],15%
same,%Inh,PKAC-beta; [1],3%
same,%Inh,PKMYT1,17%
same,%Inh,PKN1; [1],24%
same,%Inh,PKN2,3%
same,%Inh,PLK1,0%
same,%Inh,PLK2,15%
same,%Inh,PLK3,14%
same,%Inh,PLK4,8%
same,%Inh,PRKCD; [1],9%
same,%Inh,PRKCE,0%
same,%Inh,PRKCH,0%
same,%Inh,PRKCI; [1],0%
same,%Inh,PRKCQ,0%
same,%Inh,PRKD1,0%
same,%Inh,PRKD2,0%
Nc1ncc(-c2ccc3nccc(-c4ccncc4)c3c2)cc1S(=O)(=O)N1CCOCC1 [GSK1627798],%Inh,PIP5K1A,0%
same,%Inh,PIP5K1C,0%
same,%Inh,PIP5K2B,5%
same,%Inh,PIP5K2C,30%
same,%Inh,PKAC-alpha; [1],0%
same,%Inh,PKAC-beta; [1],0%
same,%Inh,PKMYT1,11%
same,%Inh,PKN1; [1],12%
same,%Inh,PKN2,0%
same,%Inh,PLK1,0%
same,%Inh,PLK2,0%
same,%Inh,PLK3,0%
same,%Inh,PLK4,0%
same,%Inh,PRKCD; [1],0%
same,%Inh,PRKCE,9%
same,%Inh,PRKCH,18%
same,%Inh,PRKCI; [1],9%
same,%Inh,PRKCQ,0%
same,%Inh,PRKD1,0%
same,%Inh,PRKD2,3%
O=C(Nc1cccc(Oc2ccc3nc(NC(=O)C4CC4)cn3n2)c1)c1ccccc1C(F)(F)F,%Inh,PIP5K1A,39%
same,%Inh,PIP5K1C,33%
same,%Inh,PIP5K2B,0%
same,%Inh,PIP5K2C,34%
same,%Inh,PKAC-alpha; [1],0%
same,%Inh,PKAC-beta; [1],34%
same,%Inh,PKMYT1,0%
same,%Inh,PKN1; [1],0%
same,%Inh,PKN2,0%
same,%Inh,PLK1,0%
same,%Inh,PLK2,0%
same,%Inh,PLK3,4%
same,%Inh,PLK4,0%
same,%Inh,PRKCD; [1],3%
same,%Inh,PRKCE,6%
same,%Inh,PRKCH,0%
same,%Inh,PRKCI; [1],28%
same,%Inh,PRKCQ,0%
same,%Inh,PRKD1,0%
same,%Inh,PRKD2,0%
CN1CCN(CCCNc2nccc(-c3c(-c4ccc(F)cc4)nn4cc(C(F)(F)F)ccc34)n2)CC1 [GW621581],%Inh,PIP5K1A,0%
same,%Inh,PIP5K1C,11%
same,%Inh,PIP5K2B,0%
same,%Inh,PIP5K2C,0%
same,%Inh,PKAC-alpha; [1],0%
same,%Inh,PKAC-beta; [1],9%
same,%Inh,PKMYT1,0%
same,%Inh,PKN1; [1],12%
same,%Inh,PKN2,0%
same,%Inh,PLK1,0%
same,%Inh,PLK2,0%
same,%Inh,PLK3,0%
same,%Inh,PLK4,12%
same,%Inh,PRKCD; [1],7%
same,%Inh,PRKCE,0%
same,%Inh,PRKCH,20%
same,%Inh,PRKCI; [1],19%
same,%Inh,PRKCQ,7%
same,%Inh,PRKD1,47%
same,%Inh,PRKD2,34%
CN(C)Cc1ccc(-c2ccc3c(Nc4ccc(Oc5ccccn5)cc4)ccnc3c2)o1 [GW567148],%Inh,PIP5K1A,33%
same,%Inh,PIP5K1C,18%
same,%Inh,PIP5K2B,0%
same,%Inh,PIP5K2C,49%
same,%Inh,PKAC-alpha; [1],0%
same,%Inh,PKAC-beta; [1],0%
same,%Inh,PKMYT1,0%
same,%Inh,PKN1; [1],0%
same,%Inh,PKN2,0%
same,%Inh,PLK1,0%
same,%Inh,PLK2,0%
same,%Inh,PLK3,0%
same,%Inh,PLK4,37%
same,%Inh,PRKCD; [1],0%
same,%Inh,PRKCE,0%
same,%Inh,PRKCH,7%
same,%Inh,PRKCI; [1],0%
same,%Inh,PRKCQ,0%
same,%Inh,PRKD1,0%
same,%Inh,PRKD2,4%
Nc1ncc(-c2cccnc2)c2scc(-c3ccc4c(c3)CCN4C(=O)Cc3ccccc3)c12 [GSK683281],%Inh,PIP5K1A,0%
same,%Inh,PIP5K1C,17%
same,%Inh,PIP5K2B,19%
same,%Inh,PIP5K2C,0%
same,%Inh,PKAC-alpha; [1],31%
same,%Inh,PKAC-beta; [1],13%
same,%Inh,PKMYT1,13%
same,%Inh,PKN1; [1],30%
same,%Inh,PKN2,18%
same,%Inh,PLK1,5%
same,%Inh,PLK2,0%
same,%Inh,PLK3,0%
same,%Inh,PLK4,15%
same,%Inh,PRKCD; [1],25%
same,%Inh,PRKCE,0%
same,%Inh,PRKCH,33%
same,%Inh,PRKCI; [1],33%
same,%Inh,PRKCQ,14%
same,%Inh,PRKD1,23%
same,%Inh,PRKD2,73%
CCn1c(-c2nonc2N)nc2c(C#CC(C)(C)O)ncc(OCCCCN)c21.O=C(O)C(F)(F)F.O=C(O)C(F)(F)F [GSK507274],%Inh,PIP5K1A,26%
same,%Inh,PIP5K1C,0%
same,%Inh,PIP5K2B,6%
same,%Inh,PIP5K2C,0%
same,%Inh,PKAC-alpha; 1 µM,92.5%
same,%Inh,PKAC-beta; 1 µM,95.6%
same,%Inh,PKMYT1,0%
same,%Inh,PKN1; 1 µM,5%
same,%Inh,PKN2,0%
same,%Inh,PLK1,5%
same,%Inh,PLK2,0%
same,%Inh,PLK3,0%
same,%Inh,PLK4,0%
same,%Inh,PRKCD; 1 µM,91%
same,%Inh,PRKCE,98%
same,%Inh,PRKCH,97.7%
same,%Inh,PRKCI; 1 µM,78%
same,%Inh,PRKCQ,86%
same,%Inh,PRKD1,29%
same,%Inh,PRKD2,23%

# From article PMC5540273 (PLoS ONE, 2017)
